Consider 38 compounds from the supplement of paper PMC6763611.

Each structure is given as a SMILES string. Bounds are passed on as bounds.

This assay concerns Plasmodium falciparum NF54. Kind of assay: growth inhibition relative to untreated control; higher = more inhibition. The settings on record: 5 µM; MM + chorismate end-products (CM screening medium); 72 h. Summed up: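 In dark 96-well half-area plates, each well held 100 μL of P. falciparum NF54 ring-stage culture at 1% parasitemia and 1% hematocrit. The cultures received a single test-compound dose of 5 μM or 1 μM and were kept at 37 °C for 72 h, in minimal RPMI either plain or enriched with folate (2.2 μM), pABA (7.3 μM), pHBA (7.3 μM), tyrosine (111 μM), phenylalanine (90 μM) and tryptophan. SYBR Green staining gave growth inhibition, expressed against untreated wells, with uninfected erythrocytes serving as the background.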
For `NS(=O)(=O)c1cccc(-c2ccc3ncc(N4CCOCC4)nc3c2)c1`, the growth inhibition is above 100%.

Consider `COc1cncc(-c2cncc(N3CCN(c4ccncc4)CC3)n2)c1`, for which the growth inhibition came to 97.4%.

`CCN(CC)C(=O)N1CCN(C)CC1`: the growth inhibition is below 0%.

Regarding `COc1cc(NC(C)CCCN)c2ncccc2c1` (stereo not drawn), the growth inhibition was 64.3%.

As to `c1ccc(-c2cc(N3CCCCC3)c3ccccc3n2)nc1`, the growth inhibition came out at 37.4%.

`O=C(NCCc1ccn(-c2ccccc2)n1)C1CCCCC1`: the growth inhibition is below 0%.

Take `O=C(Nc1ccc(F)c(-c2nc3cc(-c4ccccc4)cnc3[nH]2)c1)N1CCCC1`: the growth inhibition turned out to be 3.27%.

Consider `O=C(c1ccc(NCCO)cc1)C1C[C@H]1c1ccc(Cl)cc1` (stereo partly drawn), for which the growth inhibition stood at 91.8%.

For the compound `CCCCS(=O)(=O)Nc1ccc2cnn(C)c2c1`, the growth inhibition came to 13.4%.

Consider `COC(=O)c1c(NC(=O)c2c(F)c(F)c(F)c(F)c2F)sc2c1CCCCC2`, for which the growth inhibition was below 0%.

As for `CCCn1c(NC(=O)c2ccc3ccccc3n2)nc2ccccc21`, the growth inhibition was 86.1%.

`CC(c1cc(Cl)cc(Cl)c1)N(C)c1ncc2c(N)nc(N)nc2n1` (stereo not drawn): the growth inhibition was 53%.

`COc1ccc(C2=NN(C3CCCCCC3)C(=O)C2(C)C)cc1OCCCCOc1ccc(-c2nn[nH]n2)cc1`: the growth inhibition came out at 47.2%.

Turning to `CC(C)NCC(=O)Nc1cccc(C(=O)Nc2cccc(C(F)(F)F)c2)c1`, the growth inhibition was 89.3%.

For `O=C(Nc1ccc(N2CCNCC2)cc1)c1ccn2ncc(-c3cccc(Cl)c3)c2n1`, the growth inhibition is above 100%.

For `Cc1ccc(S(=O)(=O)N2CCN(C(=O)c3cc(-c4ccccc4)n[nH]3)CC2)cc1`, the growth inhibition worked out at 82.9%.

For `CCc1ccccc1-n1c(C)cn2c3c(=O)n(C(C(=O)OC)C(C)C)c(=O)n(C)c3nc12` (stereo not drawn), the growth inhibition was 84.3%.

For the compound `N#Cc1ccc(-c2cnc(N)c(-c3ccc(C(N)=O)cc3)n2)cc1`, the growth inhibition is above 100%.

For the compound `Cc1nc(-c2ccccn2)nc(N2CCC(Cc3ccccc3)C2)c1Cl` (stereo not drawn), the growth inhibition amounted to 80.2%.

Take `Cc1ccc2c(c1C)NC(=O)C21NN=C(c2ccccc2)S1` (stereo not drawn): the growth inhibition amounted to 98.3%.

Turning to `O=C(c1ccco1)N(CCCn1ccnc1)c1nc2c(Cl)cccc2s1`, the growth inhibition was above 100%.

Regarding `O=C(Nc1nc(-c2ccccn2)cs1)c1cncn1-c1ccccc1`, the growth inhibition came out at 65%.

As to `COc1ccccc1C(C)NCC(=O)Nc1cc(C(F)(F)F)ccc1Cl` (stereo not drawn), the growth inhibition was found to be 88.6%.

For `O=C(C(Cc1c[nH]c2ccccc12)NS(=O)(=O)c1ccc(Cl)cc1)N1CCCCC1` (stereo not drawn), the growth inhibition worked out at 96.8%.

Consider `CC(C)=CCC/C(C)=C/CNCCNC1C2CC3CC(C2)CC1C3` (stereo not drawn), for which the growth inhibition is above 100%.

Consider `COc1nc2ccc(Br)cc2cc1[C@@H](c1ccccc1)[C@@](O)(CCN(C)C)c1cccc2ccccc12`, for which the growth inhibition is 99.4%.

As to `CC(C)(C)n1nc(-c2ccccc2)c2c(N)ncnc21`, the growth inhibition came to 38.5%.

Consider `CCCS(=O)(=O)N1CCC(CO)(Cc2ccccc2C(F)(F)F)CC1`, for which the growth inhibition worked out at 99.7%.

Take `c1ccc(-c2nc(NC3CCCCC3)cc(C3CC3)n2)nc1`: the growth inhibition came out at 94.6%.

As to `Cn1ccnc1CNCCS(=O)(=O)c1cccc(Nc2ccc(-c3cccc(F)c3)cn2)c1`, the growth inhibition was 26.9%.

As to `Cc1nnc(NCc2cccc(Cl)c2)c2ccccc12`, the growth inhibition was determined as 4.67%.

In the case of `CCc1ccc(C(NCc2nc(N)nc(N(C)C)n2)C(C)C)cc1` (stereo not drawn), the growth inhibition is 51.5%.

Consider `CC(=O)Oc1ccccc1C(=O)Nc1ncc([N+](=O)[O-])s1`, for which the growth inhibition came to 12%.

In the case of `CCC(NC(=O)c1ccccc1NC(=O)c1ccc(C)cc1)C(=O)OC` (stereo not drawn), the growth inhibition was found to be 97.1%.

`CC(C)C(C(=O)Nc1ccc(S(=O)(=O)N(C)C)cc1)c1ccc(Cl)cc1` (stereo not drawn): the growth inhibition was determined as 98.6%.

Consider `COc1cc(C(F)(F)F)nc2ccc(C)c(N)c12`, for which the growth inhibition was below 0%.

Consider `CCOc1ccccc1C(=O)Nc1cccc(-c2nc3ncccn3c2C)c1`, for which the growth inhibition turned out to be 95.8%.

With `Cc1cc(NC(=O)c2ccc(Oc3ccc(Cl)cc3O)o2)no1`, the growth inhibition was determined as 24.4%.
